Results reported in the supplement of paper PMC10849652.
Of roughly 7,900 targets only a part is listed; those with a hit were picked by preference. About 0.6% of all pairs of compound and target were hits.

Columns and labels:
Assay in all cases: log2 fold change, soluble protein after heating vs DMSO (PISA); higher = thermal stabilisation; K562 cells, 10 uM, 30 min; active = over 0.2 and 3.5 SD of the protein, either way, in both replicates (recomputed)
[1] = compound: CN1CCN(CCOc2cc(OC3CCOCC3)c3c(Nc4c(Cl)ccc5c4OCO5)ncnc3c2)CC1 [saracatinib]
Procedure, shortened: (§1)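 Quantification of soluble protein used TMTpro 16plex LC-MS/MS, with channel sums equalised. Samples were the supernatant after 21,000xg for 90 min of pooled aliquots from K562 cells (2×10^6 cells/mL) treated with 10 μM compound for 30 min, heated for 3 min over 48°C-58°C, and extracted in PBS with 0.5% NP-40 at 4°C. Values, from duplicates, describe thermal stability against control samples on a log2 fold-change scale.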

[2] = compound: CN1CCN(c2nc(C3=C(c4c[nH]c5ccccc45)C(=O)NC3=O)c3ccccc3n2)CC1 [sotrastaurin]
Procedure, shortened: as §1

[3] = compound: CN1CC[C@H](c2c(O)cc(O)c3c(=O)cc(-c4ccccc4Cl)oc23)[C@H](O)C1 [alvocidib]
Procedure, shortened: as §1

[4] = compound: CN1CCc2c(c3ccccc3n2Cc2ccc(C(=O)NO)cc2)C1 [Tubastatin A]
Procedure, shortened: as §1

[5] = compound: CNC(=O)C1=CC=CC=C1NC2=NC(=NC=C2Cl)NC3=C(C=C(C=C3)N4CCOCC4)OC
Procedure, shortened: as §1

[6] = compound: CNC(=O)c1ccc(Nc2ncc(C(F)(F)F)c(NCc3nccnc3N(C)S(C)(=O)=O)n2)cc1 [defactinib]
Procedure, shortened: as §1

[7] = compound: CNCc1ccc(-c2[nH]c3cc(F)cc4c3c2CCNC4=O)cc1 [rucaparib]
Procedure, shortened: as §1

[8] = compound: CNc1nc(-c2ccc3c(N)n[nH]c3c2)cc(N2C[C@@H](C(=O)NC3CCCCC3)CC[C@H]2C)n1
Procedure, shortened: as §1

[9] = compound: COC(=O)N[C@@H](C)CNc1nccc(-c2cn(C(C)C)nc2-c2cc(Cl)cc(NS(C)(=O)=O)c2F)n1 [encorafenib]
Procedure, shortened: as §1

[10] = compound: COC(=O)[C@H](CCSC)NC(=O)C1=C(C=C(C=C1)NC[C@H](CS)N)C2=CC=CC=C2
Procedure, shortened: as §1

[11] = compound: COC1=CC=C(C=C1)CN2C=CC3=C2C=C(C=C3)C(=O)NO
Procedure, shortened: as §1

[12] = compound: CON(C)C(=O)N1N=C(c2cc(F)ccc2F)S[C@@]1(CCCN)c1ccccc1 [filanesib]
Procedure, shortened: as §1

[13] = compound: CO[C@H]1C[C@@H]2CC[C@@H](C)[C@@](O)(O2)C(=O)C(=O)N2CCCC[C@H]2C(=O)O[C@H]([C@H](C)C[C@@H]2CC[C@H](n3cnnn3)[C@H](OC)C2)CC(=O)[C@H](C)/C=C(\C)[C@@H](O)[C@@H](OC)C(=O)[C@H](C)C[C@H](C)/C=C/C=C/C=C/1C [zotarolimus]
Procedure, shortened: as §1

[14] = compound: COc1cc(C(=O)O)ccc1NC(=O)[C@@H]1N[C@@H](CC(C)(C)C)[C@](C#N)(c2ccc(Cl)cc2F)[C@H]1c1cccc(Cl)c1F [idasanutlin]
Procedure, shortened: as §1

[15] = compound: COc1cc(Nc2ncc3c(n2)-c2ccc(Cl)cc2C(c2c(F)cccc2OC)=NC3)ccc1C(=O)O [alisertib]
Procedure, shortened: as §1

[16] = compound: COc1cc2nc(-c3cc(F)ccc3O)nc(N[C@@H]3CNC[C@H]3C(C)(C)O)c2cc1OC
Procedure, shortened: as §1

[17] = compound: COc1cc2ncnc(Nc3ccc(F)c(Cl)c3)c2cc1OCCCN1CCOCC1 [gefitinib]
Procedure, shortened: as §1

[18] = compound: COc1cccc2cc(-c3nc([C@H]4CC[C@H](C(=O)O)CC4)n4ncnc(N)c34)[nH]c12
Procedure, shortened: as §1

[19] = compound: CS(=O)(=O)CCNCc1ccc(-c2ccc3ncnc(Nc4ccc(OCc5cccc(F)c5)c(Cl)c4)c3c2)o1 [lapatinib]
Procedure, shortened: as §1

[20] = compound: CS(=O)(=O)N1CCN(Cc2cc3nc(-c4cccc5[nH]ncc45)nc(N4CCOCC4)c3s2)CC1 [pictilisib]
Procedure, shortened: as §1

Measured: log2 fold change

ACSL3 (UniProt O95573)
UniProt O95573, sequence (O95573 whole entry, looked up): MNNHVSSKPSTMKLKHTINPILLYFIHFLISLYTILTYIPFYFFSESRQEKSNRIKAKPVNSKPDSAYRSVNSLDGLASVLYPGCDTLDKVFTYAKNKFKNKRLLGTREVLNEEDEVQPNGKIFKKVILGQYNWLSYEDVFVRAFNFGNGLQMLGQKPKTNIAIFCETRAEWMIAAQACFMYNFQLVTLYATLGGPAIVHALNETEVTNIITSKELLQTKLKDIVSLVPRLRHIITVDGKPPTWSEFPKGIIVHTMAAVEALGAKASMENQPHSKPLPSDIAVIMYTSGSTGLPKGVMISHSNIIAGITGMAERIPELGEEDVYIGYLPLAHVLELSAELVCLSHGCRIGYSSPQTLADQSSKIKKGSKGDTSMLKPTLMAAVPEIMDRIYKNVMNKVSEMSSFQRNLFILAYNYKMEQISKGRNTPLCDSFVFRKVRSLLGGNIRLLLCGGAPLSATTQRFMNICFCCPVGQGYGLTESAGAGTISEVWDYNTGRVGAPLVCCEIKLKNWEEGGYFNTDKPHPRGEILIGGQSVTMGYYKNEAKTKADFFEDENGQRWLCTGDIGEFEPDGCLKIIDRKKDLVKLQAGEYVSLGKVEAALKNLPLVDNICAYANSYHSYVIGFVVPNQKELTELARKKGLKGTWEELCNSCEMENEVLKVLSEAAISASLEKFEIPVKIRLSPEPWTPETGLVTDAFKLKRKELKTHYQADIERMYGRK
inactive: [1] 0 | [2] -0.014 | [3] -0.037 | [4] -0.022 | [5] -0.008 | [6] -0.043 | [7] -0.002 | [8] 0.041 | [9] 0.008 | [10] -0.01 | [11] 0.126 | [12] -0.045 | [13] 0.019 | [14] -0.127 | [15] 0.026 | [16] 0.046 | [17] 0.021 | [18] 0.037 | [19] 0 | [20] 0.022

ARPP19 (UniProt P56211)
UniProt P56211, sequence (P56211 whole entry, looked up): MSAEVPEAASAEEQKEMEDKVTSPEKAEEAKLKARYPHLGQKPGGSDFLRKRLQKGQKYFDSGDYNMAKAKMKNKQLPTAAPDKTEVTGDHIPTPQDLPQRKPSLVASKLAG
inactive: [1] -0.002 | [2] 0.01 | [3] 0.032 | [4] -0.047 | [5] -0.015 | [6] -0.089 | [7] -0.05 | [8] -0.056 | [9] -0.016 | [10] 0.002 | [12] 0.033 | [13] -0.016 | [14] 0.002 | [15] -0.061 | [16] -0.184 | [17] -0.007 | [18] 0.075 | [19] -0.01 | [20] -0.073
active: [11] 0.294

ATP11A (UniProt P98196)
inactive: [1] 0.082 | [2] 0.094 | [3] 0.059 | [4] 0.007 | [5] -0.002 | [6] -0.093 | [7] 0.192 | [8] 0.044 | [9] 0.008 | [10] 0.017 | [11] -0.027 | [12] 0.036 | [13] 0.011 | [14] 0.004 | [15] 0.23 | [16] 0.026 | [17] 0.057 | [18] 0.015 | [19] -0.033 | [20] 0.007

BRAP (UniProt Q7Z569)
UniProt Q7Z569, sequence (Q7Z569 whole entry, looked up): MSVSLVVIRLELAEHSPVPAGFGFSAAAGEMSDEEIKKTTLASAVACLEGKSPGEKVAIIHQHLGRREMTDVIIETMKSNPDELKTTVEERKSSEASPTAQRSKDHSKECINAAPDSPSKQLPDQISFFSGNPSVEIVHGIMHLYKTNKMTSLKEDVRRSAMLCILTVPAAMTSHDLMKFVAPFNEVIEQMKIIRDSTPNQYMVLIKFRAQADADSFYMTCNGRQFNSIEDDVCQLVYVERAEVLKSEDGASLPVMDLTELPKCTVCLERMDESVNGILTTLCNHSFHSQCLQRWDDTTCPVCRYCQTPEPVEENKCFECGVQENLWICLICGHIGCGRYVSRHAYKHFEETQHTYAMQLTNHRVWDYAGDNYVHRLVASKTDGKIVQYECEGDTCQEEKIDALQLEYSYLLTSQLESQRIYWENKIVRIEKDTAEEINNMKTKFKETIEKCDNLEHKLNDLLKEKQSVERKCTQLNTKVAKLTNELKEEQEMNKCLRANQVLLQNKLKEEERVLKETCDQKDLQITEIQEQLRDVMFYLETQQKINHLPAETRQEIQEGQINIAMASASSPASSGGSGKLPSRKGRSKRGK
inactive: [1] -0.04 | [2] -0.198 | [3] -0.042 | [4] 0.046 | [5] 0.057 | [6] -0.087 | [7] 0.076 | [8] -0.024 | [9] 0.042 | [10] -0.064 | [11] 0.062 | [12] 0.02 | [13] 0.01 | [14] 0.028 | [15] -0.058 | [16] -0.108 | [17] 0.053 | [18] -0.134 | [19] 0.073 | [20] -0.055

BUB1B isoform 3 (UniProt O60566)
UniProt O60566, sequence (O60566 whole entry, looked up): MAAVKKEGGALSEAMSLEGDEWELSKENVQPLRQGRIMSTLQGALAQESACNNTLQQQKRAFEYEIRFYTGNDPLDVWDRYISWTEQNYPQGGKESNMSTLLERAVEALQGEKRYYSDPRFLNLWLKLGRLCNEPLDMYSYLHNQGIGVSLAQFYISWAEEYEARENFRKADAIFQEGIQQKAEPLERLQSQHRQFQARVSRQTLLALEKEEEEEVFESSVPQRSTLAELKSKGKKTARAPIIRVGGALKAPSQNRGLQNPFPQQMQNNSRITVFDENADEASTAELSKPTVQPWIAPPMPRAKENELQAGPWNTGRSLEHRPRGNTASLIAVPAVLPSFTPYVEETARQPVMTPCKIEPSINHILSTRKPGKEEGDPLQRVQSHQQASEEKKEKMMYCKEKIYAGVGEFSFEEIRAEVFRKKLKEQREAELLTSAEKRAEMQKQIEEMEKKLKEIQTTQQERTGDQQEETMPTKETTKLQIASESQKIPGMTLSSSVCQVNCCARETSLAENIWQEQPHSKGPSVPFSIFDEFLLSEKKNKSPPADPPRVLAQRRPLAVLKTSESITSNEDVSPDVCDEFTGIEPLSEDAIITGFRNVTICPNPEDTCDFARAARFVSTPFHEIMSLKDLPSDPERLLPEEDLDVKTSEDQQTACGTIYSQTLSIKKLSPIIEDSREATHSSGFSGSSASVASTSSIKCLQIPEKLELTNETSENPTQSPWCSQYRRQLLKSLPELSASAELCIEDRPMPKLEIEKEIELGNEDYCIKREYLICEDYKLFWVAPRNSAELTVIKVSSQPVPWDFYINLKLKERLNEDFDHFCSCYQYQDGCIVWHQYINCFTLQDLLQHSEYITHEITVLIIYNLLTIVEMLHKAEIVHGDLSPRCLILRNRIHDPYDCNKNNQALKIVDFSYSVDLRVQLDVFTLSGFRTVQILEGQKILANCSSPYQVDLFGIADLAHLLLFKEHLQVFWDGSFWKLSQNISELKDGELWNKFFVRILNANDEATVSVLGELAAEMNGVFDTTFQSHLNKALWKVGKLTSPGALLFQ
inactive: [1] -0.071 | [2] -0.113 | [3] -0.074 | [4] 0.031 | [5] 0.042 | [6] -0.076 | [7] 0.006 | [8] -0.031 | [9] 0.097 | [10] -0.029 | [11] 0.038 | [12] 0.103 | [13] 0.014 | [14] -0.014 | [15] 0.005 | [16] 0.001 | [17] 0.032 | [18] -0.098 | [19] 0.006 | [20] 0.065

ARMC10 (UniProt Q8N2F6)
UniProt Q8N2F6, sequence (Q8N2F6 whole entry, looked up): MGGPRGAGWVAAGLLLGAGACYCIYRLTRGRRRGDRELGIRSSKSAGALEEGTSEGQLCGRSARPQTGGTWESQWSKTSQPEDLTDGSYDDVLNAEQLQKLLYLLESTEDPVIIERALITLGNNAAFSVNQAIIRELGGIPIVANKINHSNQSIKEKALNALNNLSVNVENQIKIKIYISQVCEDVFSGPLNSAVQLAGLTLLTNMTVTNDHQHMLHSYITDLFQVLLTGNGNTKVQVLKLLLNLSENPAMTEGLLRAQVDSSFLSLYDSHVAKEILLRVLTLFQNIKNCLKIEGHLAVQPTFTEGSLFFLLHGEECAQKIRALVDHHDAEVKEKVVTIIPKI
inactive: [1] 0.012 | [2] -0.123 | [3] 0.002 | [4] 0.109 | [5] 0.079 | [6] -0.03 | [7] 0.157 | [8] 0.006 | [9] 0.142 | [10] -0.049 | [11] 0.011 | [12] 0.046 | [13] 0.107 | [14] -0.092 | [15] -0.039 | [16] 0.117 | [17] 0.004 | [18] -0.133 | [19] -0.01 | [20] 0.07

ARAF (UniProt P10398)
inactive: [1] 0.037 | [2] -0.022 | [3] 0.013 | [4] -0.004 | [5] -0.084 | [6] -0.023 | [7] 0.01 | [8] 0.023 | [9] 0.177 | [10] -0.067 | [11] 0 | [12] -0.022 | [13] 0.06 | [14] 0.006 | [15] 0.076 | [17] 0.076 | [18] 0.06 | [19] 0.076 | [20] -0.175
active: [16] -0.274

ARRDC1 (UniProt Q8N5I2)
UniProt Q8N5I2, sequence (Q8N5I2 whole entry, looked up): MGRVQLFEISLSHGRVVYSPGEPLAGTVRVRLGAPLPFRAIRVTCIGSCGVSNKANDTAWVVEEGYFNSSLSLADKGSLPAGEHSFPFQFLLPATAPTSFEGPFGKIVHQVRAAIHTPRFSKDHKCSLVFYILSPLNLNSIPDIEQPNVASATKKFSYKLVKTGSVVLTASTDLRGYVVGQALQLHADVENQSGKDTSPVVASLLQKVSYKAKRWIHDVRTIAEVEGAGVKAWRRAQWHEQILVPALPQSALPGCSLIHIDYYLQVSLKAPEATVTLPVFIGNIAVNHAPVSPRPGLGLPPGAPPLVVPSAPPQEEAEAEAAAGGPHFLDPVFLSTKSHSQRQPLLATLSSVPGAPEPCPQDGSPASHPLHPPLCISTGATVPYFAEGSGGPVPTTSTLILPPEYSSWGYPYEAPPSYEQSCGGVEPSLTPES
inactive: [1] 0.17 | [2] -0.026 | [3] -0.275 | [4] 0.004 | [5] -0.06 | [6] -0.046 | [7] 0.075 | [8] -0.02 | [9] -0.01 | [10] -0.006 | [12] 0.013 | [13] 0.182 | [15] 0.152 | [16] -0.098 | [17] -0.009 | [18] 0 | [19] 0.01 | [20] -0.092

APH1A (UniProt Q96BI3)
inactive: [1] 0.025 | [2] 0.131 | [3] 0.073 | [4] 0.097 | [5] -0.047 | [6] -0.089 | [7] 0.002 | [8] -0.01 | [9] 0 | [10] -0.111 | [11] 0.101 | [12] -0.039 | [13] -0.062 | [14] 0.005 | [15] -0.228 | [16] -0.236 | [17] 0.043 | [18] 0.059 | [19] 0.091 | [20] 0.013

AP4S1 (UniProt Q9Y587)
UniProt Q9Y587, sequence (Q9Y587 whole entry, looked up): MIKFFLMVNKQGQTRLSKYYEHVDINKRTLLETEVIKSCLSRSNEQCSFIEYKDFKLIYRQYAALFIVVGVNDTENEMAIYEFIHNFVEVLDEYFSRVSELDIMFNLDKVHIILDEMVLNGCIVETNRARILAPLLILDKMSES
inactive: [1] -0.08 | [2] -0.117 | [3] -0.099 | [5] -0.05 | [6] 0.059 | [7] 0.039 | [8] -0.072 | [9] 0.073 | [10] 0.008 | [11] -0.039 | [12] 0.029 | [13] 0.126 | [14] -0.061 | [15] -0.098 | [16] -0.002 | [17] -0.083 | [18] 0.036 | [19] -0.047

ALKBH4 (UniProt Q9NXW9)
inactive: [1] -0.072 | [2] -0.106 | [3] -0.227 | [4] 0.086 | [5] 0.198 | [6] -0.056 | [7] 0.07 | [8] 0.03 | [9] 0.074 | [10] 0.071 | [11] -0.203 | [12] -0.036 | [13] 0.06 | [14] -0.036 | [15] 0.086 | [16] -0.058 | [18] 0.014 | [19] -0.023 | [20] 0.106

ASS1 (UniProt P00966)
inactive: [1] 0.062 | [2] 0.088 | [3] -0.098 | [4] -0.183 | [5] -0.047 | [6] -0.007 | [7] 0.11 | [8] -0.122 | [9] -0.018 | [10] 0.045 | [12] -0.101 | [13] 0.012 | [14] -0.085 | [15] 0.254 | [16] 0.047 | [17] -0.005 | [18] 0.056 | [19] -0.012 | [20] 0.018

ATF7 isoform 6 (UniProt P17544)
UniProt P17544, sequence (P17544 whole entry, looked up): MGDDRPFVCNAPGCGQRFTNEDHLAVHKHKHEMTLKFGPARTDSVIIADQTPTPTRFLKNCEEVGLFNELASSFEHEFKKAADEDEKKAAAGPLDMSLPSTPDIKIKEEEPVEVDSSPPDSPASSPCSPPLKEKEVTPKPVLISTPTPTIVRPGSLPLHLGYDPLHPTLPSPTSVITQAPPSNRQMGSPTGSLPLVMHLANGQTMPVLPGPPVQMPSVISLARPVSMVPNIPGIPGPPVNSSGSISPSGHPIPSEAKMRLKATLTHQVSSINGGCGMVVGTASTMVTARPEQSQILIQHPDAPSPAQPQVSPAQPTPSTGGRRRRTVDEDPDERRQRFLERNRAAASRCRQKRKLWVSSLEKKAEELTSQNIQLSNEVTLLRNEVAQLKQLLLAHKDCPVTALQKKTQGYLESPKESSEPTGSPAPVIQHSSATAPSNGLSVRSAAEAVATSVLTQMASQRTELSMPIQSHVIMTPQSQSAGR
active: [1] 0.477
inactive: [2] -0.105 | [3] 0.026 | [4] -0.088 | [5] -0.096 | [6] 0.063 | [8] 0.034 | [10] -0.037 | [11] 0.04 | [12] 0.417 | [13] 0.03 | [14] 0.084 | [15] -0.007 | [16] -0.004 | [17] 0.09 | [18] 0.09 | [19] 0.121

AASDH (UniProt Q4L235)
UniProt Q4L235, sequence (Q4L235 whole entry, looked up): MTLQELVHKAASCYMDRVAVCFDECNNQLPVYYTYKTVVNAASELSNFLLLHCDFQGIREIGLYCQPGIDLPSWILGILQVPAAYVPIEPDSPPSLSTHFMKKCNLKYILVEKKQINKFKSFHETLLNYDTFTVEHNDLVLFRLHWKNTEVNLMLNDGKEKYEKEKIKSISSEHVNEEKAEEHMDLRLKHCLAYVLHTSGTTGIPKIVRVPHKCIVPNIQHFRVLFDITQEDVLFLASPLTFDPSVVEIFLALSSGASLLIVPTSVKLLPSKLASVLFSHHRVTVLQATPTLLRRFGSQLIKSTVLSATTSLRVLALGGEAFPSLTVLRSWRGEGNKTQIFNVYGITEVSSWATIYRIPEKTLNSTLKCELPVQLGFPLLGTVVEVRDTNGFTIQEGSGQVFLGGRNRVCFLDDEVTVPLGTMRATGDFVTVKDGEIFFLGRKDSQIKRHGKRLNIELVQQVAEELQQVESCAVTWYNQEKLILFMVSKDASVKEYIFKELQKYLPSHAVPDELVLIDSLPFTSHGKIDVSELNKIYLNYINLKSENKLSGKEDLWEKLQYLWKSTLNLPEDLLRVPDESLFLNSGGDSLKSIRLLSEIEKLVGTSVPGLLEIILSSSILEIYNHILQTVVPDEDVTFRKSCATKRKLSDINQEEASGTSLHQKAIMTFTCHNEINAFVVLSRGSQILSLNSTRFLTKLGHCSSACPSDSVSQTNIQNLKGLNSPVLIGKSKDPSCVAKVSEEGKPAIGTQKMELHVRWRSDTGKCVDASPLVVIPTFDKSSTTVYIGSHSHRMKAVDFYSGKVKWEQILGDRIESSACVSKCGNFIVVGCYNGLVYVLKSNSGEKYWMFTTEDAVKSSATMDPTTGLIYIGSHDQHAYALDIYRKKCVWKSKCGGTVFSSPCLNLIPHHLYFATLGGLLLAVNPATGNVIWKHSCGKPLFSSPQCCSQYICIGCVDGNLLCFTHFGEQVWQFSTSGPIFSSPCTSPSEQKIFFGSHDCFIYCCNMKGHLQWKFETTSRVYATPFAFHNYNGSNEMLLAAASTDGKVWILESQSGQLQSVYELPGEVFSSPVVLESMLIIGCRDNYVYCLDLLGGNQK
inactive: [1] 0.011 | [2] -0.067 | [3] -0.035 | [4] 0.16 | [5] -0.014 | [6] -0.091 | [8] -0.036 | [10] -0.004 | [11] -0.13 | [12] -0.01 | [13] -0.221 | [15] -0.141 | [16] 0.041 | [17] -0.143 | [18] 0.207 | [19] 0.063 | [20] 0.093

ARHGAP4 isoform 2 (UniProt P98171)
inactive: [1] -0.094 | [2] 0.115 | [3] 0.089 | [4] -0.172 | [5] -0.096 | [6] 0.22 | [7] -0.062 | [8] -0.139 | [9] 0.047 | [10] 0.097 | [12] 0.027 | [13] -0.012 | [14] 0.104 | [15] 0.166 | [16] 0.067 | [17] -0.211 | [18] 0.028 | [19] 0.051

AUNIP isoform 2 (UniProt Q9H7T9)
inactive: [1] -0.007 | [2] -0.085 | [3] 0.053 | [4] 0.278 | [5] 0.189 | [6] 0.043 | [8] -0.086 | [10] 0.342 | [12] 0.125 | [13] -0.044 | [14] 0.142 | [16] -0.229 | [19] 0.099

APOB (UniProt P04114)
inactive: [1] -0.139 | [2] -0.17 | [3] -0.014 | [4] -0.021 | [5] 0.012 | [6] 0.05 | [7] -0.197 | [8] -0.364 | [9] 0.04 | [10] -0.005 | [11] 0.034 | [13] -0.013 | [14] -0.039 | [15] 0 | [16] -0.384 | [17] -0.129 | [18] 0.164 | [19] -0.352 | [20] 0.078
active: [12] -0.86
